An excerpt weighted towards active compounds, which were near 3.7% of everything screened.
Anthrax LF inh2 = inhibitors of Bacillus anthracis lethal factor protease; P15917; multiplex microsphere protease cleavage assay, LF; inhibition, % at 10 µM; hit rate 0.12% among 360,000; AID 588501; note: plate controls were buffer without enzyme for full effect and enzyme alone for no effect
Target sequence (P15917 whole entry, looked up): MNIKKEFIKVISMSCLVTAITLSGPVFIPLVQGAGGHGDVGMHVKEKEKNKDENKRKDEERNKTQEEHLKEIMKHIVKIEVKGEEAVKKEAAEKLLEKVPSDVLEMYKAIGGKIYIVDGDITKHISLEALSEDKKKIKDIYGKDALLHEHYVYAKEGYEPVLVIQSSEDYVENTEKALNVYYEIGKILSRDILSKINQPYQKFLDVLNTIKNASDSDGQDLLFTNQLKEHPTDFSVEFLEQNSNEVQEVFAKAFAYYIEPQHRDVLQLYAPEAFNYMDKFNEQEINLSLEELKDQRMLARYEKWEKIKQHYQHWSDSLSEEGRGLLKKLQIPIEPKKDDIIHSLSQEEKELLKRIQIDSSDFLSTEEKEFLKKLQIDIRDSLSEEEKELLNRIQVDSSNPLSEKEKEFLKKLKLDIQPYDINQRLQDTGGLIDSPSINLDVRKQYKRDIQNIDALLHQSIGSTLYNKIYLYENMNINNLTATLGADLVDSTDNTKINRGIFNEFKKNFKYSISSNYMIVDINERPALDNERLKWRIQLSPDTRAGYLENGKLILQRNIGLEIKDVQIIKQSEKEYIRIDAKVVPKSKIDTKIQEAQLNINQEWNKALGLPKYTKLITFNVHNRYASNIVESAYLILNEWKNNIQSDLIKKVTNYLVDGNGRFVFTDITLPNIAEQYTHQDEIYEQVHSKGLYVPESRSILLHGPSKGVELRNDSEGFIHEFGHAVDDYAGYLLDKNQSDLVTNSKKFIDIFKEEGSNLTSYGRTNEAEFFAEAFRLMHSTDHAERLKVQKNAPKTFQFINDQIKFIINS
Vc quorum ag = inducers of Vibrio cholerae quorum light production without autoinducers. V. cholerae BH1578 lux reporter, luminescence, 6 h. activation, % at 18.7 µM. hit rate 0.16% among 350,000. AID 588436; in the data active = activation mostly above about 9.7%, no sharp cut-off; inconclusive = no clear call, values can overlap the other calls; inactive = mostly below about 3.7%
BoNT-F LC inh = inhibitors of Botulinum neurotoxin F light chain protease. Multiplex microsphere protease cleavage assay, flow cytometry. inhibition, % at 10 µM. hit rate 0.22% among 360,000. AID 588497; in the data active = inhibition above about 35%, passing the limit was not always enough; inconclusive = no clear call, values can overlap the other calls; note: plate controls were buffer without enzyme for full effect and enzyme alone for no effect
Bead autofluor = flagged as autofluorescent in microsphere protease counterscreen; compound autofluorescence counterscreen, microsphere flow cytometry; hits give high values; fluorescence intensity (concentration not given with the values); hit rate 3.1% among 360,000; AID 624483; in the data active = fluorescence intensity above about 16000; inconclusive = no clear call, values can overlap the other calls
BoNT A protease = BoNT A light chain protease inhibition. inhibition, % at 10 µM. hit rate 0.17% among 360,000. multiplex microsphere protease substrate cleavage, flow cytometry. AID 588499; note: plate controls were buffer without enzyme for full effect and enzyme alone for no effect
BJeLR viability = BJeLR cell viability loss. AID 1554. BJeLR (HRASV12) viability, CellTiter-Glo ATP luminescence, 48 h. inhibition, % (test concentration not listed). hit rate 0.17% among 300,000; in the data active = inhibition above about 50%; inconclusive = no clear call, values can overlap the other calls
Active calls of the source: *; i = inactive; ? = inconclusive; nt = no result shown; + = active, no number. Cut-off read from the data, not from the text of the source, unless noted: active = inhibition above about 30%; inconclusive = no clear call, values can overlap the other calls; inactive = below that.

SMILES | Anthrax LF inh2 | Vc quorum ag | BoNT-F LC inh | Bead autofluor | BoNT A protease | BJeLR viability
C[C@H](CO)N1C[C@H](C)[C@H](CN(C)C(=O)Cc2cccnc2)Oc2ncc(Br)cc2C1=O | 4 | 2 | 0 | 3526 | 0 | nt
CN(CC(=O)N1CCCC1)S(=O)(=O)c1cc(Cl)ccc1Cl | 0 | 3 | -6 | 22425* | ? | -8
CCc1nc(NCc2ccc3c(c2)OCO3)c2oc3ccccc3c2n1 | -2 | 0 | -6 | 23489* | ? | 8
CC(C)CC1C(=O)N(Cc2cn(Cc3ccco3)nn2)CCS(=O)(=O)N1Cc1ccc(-c2cccc(N(C)C)c2)cc1 (stereo not given) | -8 | 0 | -5 | 3481 | 0 | nt
Cc1ccc(C2=N/C(=C/c3cccs3)C(=O)N2Nc2ccccc2)cc1 | 58* | 0 | 43* | 6977 | 80* | -5
Cc1ccc(S(=O)(=O)c2c(C)cc(C)nc2Cl)c(C)c1 | 0 | 0 | -2 | 22797* | ? | 4
C[C@@H](NC(=O)[C@@H]1CCCN1C(=O)[C@@H]1CCCN1)c1ccccc1 | -7 | nt | 5 | 5670 | 1 | nt
Cc1ccc(C)c(N2CN(Cc3ccco3)CNC2=S)c1 | -6 | 0 | 15 | 7465 | 1 | -2
CCCNC(=O)c1cc(-c2ccc(OC)cc2)on1 | -2 | 0 | 1 | 16440* | 0 | -15
COC(=O)c1sc(NC(=O)c2oc3ccccc3c2C)nc1C | -5 | 2 | -3 | 2993 | 0 | 0
CC(=O)c1nc2ccccc2n1S(=O)(=O)c1ccc(C)cc1 | 3 | 0 | 3 | 16071 | 2 | -2
Cc1ccc(-c2noc(CN(C(=O)Cc3ccccc3)C(C)C)n2)cc1 | 1 | -3 | 5 | 19931* | ? | -3
CCC[C@H]1CN(c2ccccc2)C(=O)[C@@H]1CC(=O)NC | -4 | 0 | -2 | 3421 | 0 | nt
CCN(CC)C(=O)c1ccc(NC(=O)c2cccc(F)c2)cc1 | -4 | -6 | -3 | 20909* | -1 | -1
CCCS(=O)(=O)N1CCC(C(=O)NCCCN(CC)c2cccc(C)c2)CC1 | -2 | i | -5 | 2884 | 1 | nt
COc1cccc(-c2nnc3sc(-c4ccco4)nn23)c1 | 0 | 0 | 5 | 9927 | 0 | -7
CC(C)C[C@@H]1COc2cc(N(C)CCO)ccc2S(=O)(=O)N1 | -2 | nt | -4 | 6029 | -1 | nt
CCNc1nc(Oc2ccc(C(=O)OC)cc2)nc(SC)n1 | -13 | i | -1 | 22097* | 0 | 11
Cc1cc(NC(=O)Cn2nnc3sc4c(c3c2=O)CCCC4)no1 | -5 | 1 | -6 | 17027* | -4 | 0
C(=C\c1ccccc1)/CSc1nnc(-c2ccccc2)n1Cc1ccco1 | -2 | -1 | 1 | 23193* | 1 | -7
COc1cccc(NC(=O)CSc2nc3c(c(-c4ccco4)c2C#N)CCCC3)c1 | -6 | i | 1 | 23093* | ? | -4
CCOC(=O)c1c(-c2cccs2)csc1NC(=O)COC(=O)c1c(C)noc1C | -4 | 4 | -3 | 16276* | 0 | 2
N#Cc1c(-c2ccc(F)cc2)nc2n(c1=O)CCS2 | -9 | 0 | 4 | 22077* | 2 | 0
CCCn1c(-c2cccnc2Cl)nc2cc(Cl)c(Cl)cc21 | 0 | 0 | -1 | 21449* | -1 | 17
Cc1cc(NC(=O)c2cc(-c3ccco3)on2)n(-c2ccccc2)n1 | -3 | i | 0 | 23364* | -1 | 5
SMILES | Anthrax LF inh2 | Vc quorum ag | BoNT-F LC inh | Bead autofluor | BoNT A protease | BJeLR viability
CCOC(=O)C1(C)CCCN(C(=O)c2cc(C)oc2C)C1 (stereo not given) | -6 | -1 | -2 | 3609 | -1 | nt
Cc1ccc(C(=O)OCC(=O)NCc2ccccc2)s1 | -7 | 0 | 8 | 3621 | 0 | nt
CC(Oc1ccccc1)C(=O)N(CCC1=CCCCC1)c1c(N)n(Cc2ccccc2)c(=O)[nH]c1=O (stereo not given) | 6 | 23* | -1 | 4411 | -1 | -8
S=c1[nH]nc(C2CCCCC2)n1/N=C/c1ccncc1 | -1 | 0 | -4 | 2669 | 0 | -14
CCn1c(SCC(=O)Nc2nc(C)c(C)s2)nnc1-c1cccnc1 | -1 | 1 | -6 | 17323* | -5 | 7
Cc1noc(C)c1S(=O)(=O)NC(=O)C1(C)CCN1C(=O)Cc1ccc(-c2ccccc2)cc1 (stereo not given) | -4 | -3 | -2 | 3375 | 0 | nt
Cc1nnc(N2CCCC(C(=O)NCc3ccc(OC(C)C)cc3)C2)c2nn(-c3ccccc3)c(C)c12 (stereo not given) | -4 | 0 | 13 | 24028* | -11 | -15
CCN(CC)C(=O)CSc1nc2c(sc(=S)n2-c2ccccc2)c(=O)n1Cc1ccco1 | -3 | i | 6 | 21125* | 2 | -4
CCN(CC)CCSc1nc(O)c(-c2ccccc2)c(=O)[nH]1 | -2 | -6 | -3 | 17285* | -2 | 4
O=C(O)c1ccc2c(c1)CC(c1ccccc1)OC2=O (stereo not given) | -6 | -8 | -7 | 3904 | 0 | 11
COc1ccc(C(=O)NCc2ccncc2)cc1OC | 0 | i | 1 | 2638 | 1 | -2
O=C(Nc1ccc2c(c1)OCO2)N1CCN(c2ncccn2)CC1 | 0 | -1 | 2 | 22918* | 1 | 5
O=C(OCC#CCSc1nnc(-c2cccc3ccccc23)o1)c1cccs1 | -7 | 0 | 3 | 5826 | 0 | 1
CC(=O)c1ccc(-n2c(CCC(=O)O)ccc2-c2cccs2)cc1 | 0 | -1 | -1 | 9453 | 1 | 0
CC(C)[C@@H](C(=O)N[C@@H](CCc1ccc(O)cc1)C(=O)O)N(C)C(=O)[C@H](CO)NC(=O)[C@@H](O)[C@H](N)CCCCCCCCl | 5 | 0 | -8 | 4754 | 0 | nt
CCCS(=O)(=O)N1CCCC(C(=O)NCCCN(CC)c2cccc(C)c2)C1 (stereo not given) | 0 | + | -3 | 3196 | 0 | 14
O=c1c(-c2nnc(SCc3ccc(Cl)cc3)o2)cccn1Cc1ccccc1 | 0 | -2 | 1 | 22587* | 1 | 4
COc1ccc(C(CNC(=O)C(CCSC)NC(=O)c2ccccc2Cl)N2CCCCC2)cc1 (stereo not given) | -1 | i | 1 | 3610 | 1 | nt
CC(C)Cc1cc(C(=O)O)c2ccccc2n1 | -3 | 1 | -12 | 18252* | -9 | 7
O=C(CN1CCN(Cc2ccc(Cl)cc2)C1=O)NCCCN1CCOCC1 | 3 | 0 | -3 | 5356 | 0 | 1
COc1ccc(/C=C\C(=O)NCc2ccc3c(c2)cc(C)n3C)cc1OC | -63 | -2 | -98 | 2367 | 62* | -9
COC(=O)COc1ccc(S(=O)(=O)N2CCCCCC2)cc1C | -11 | i | -16 | 3591 | -4 | -5
CC1(C(=O)NS(=O)(=O)C2CC2)CCN(C(=O)c2cccc(Cl)c2)C1 (stereo not given) | -8 | 1 | 4 | 3917 | 0 | nt

Screening results (PubChem)
